Laboratory results reported in PubChem BioAssay AID588342 (National Center for Advancing Translational Sciences (NCATS), 2011).
About 25,000 (6.9%) of roughly 360,000 compounds were called active. Another 9% or so got no clear call; they are omitted. Many of the other results were omitted from the sample, so actives are more common in it than they were. Unmarked numbers belong to inactive results. Calls follow the shape of the dose curve; as a rule, active = well fitted inhibition curve with a large enough effect; inconclusive = small, poorly fitted or top-dose-only effect; inactive = flat fitted curve, though single readings scatter.

target: Luciferin 4-monooxygenase (Photinus pyralis) (UniProt P08659); test: qHTS profiling assay for firefly luciferase inhibitor/activator using purifed enzyme and Km concentrations of substrates (counterscreen for miR-21 project); settings: purified FLuc, luminescence inhibition; series mostly up to 57.5 µM; activity change, negative = inhibition: at the top concentration; also: nearly all actives have a fitted effect of over 55% in size;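 as to activity change, negative = inhibition: plate controls were vehicle for no effect and reference inhibitor for full effect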
Sequence (P08659 whole entry, looked up): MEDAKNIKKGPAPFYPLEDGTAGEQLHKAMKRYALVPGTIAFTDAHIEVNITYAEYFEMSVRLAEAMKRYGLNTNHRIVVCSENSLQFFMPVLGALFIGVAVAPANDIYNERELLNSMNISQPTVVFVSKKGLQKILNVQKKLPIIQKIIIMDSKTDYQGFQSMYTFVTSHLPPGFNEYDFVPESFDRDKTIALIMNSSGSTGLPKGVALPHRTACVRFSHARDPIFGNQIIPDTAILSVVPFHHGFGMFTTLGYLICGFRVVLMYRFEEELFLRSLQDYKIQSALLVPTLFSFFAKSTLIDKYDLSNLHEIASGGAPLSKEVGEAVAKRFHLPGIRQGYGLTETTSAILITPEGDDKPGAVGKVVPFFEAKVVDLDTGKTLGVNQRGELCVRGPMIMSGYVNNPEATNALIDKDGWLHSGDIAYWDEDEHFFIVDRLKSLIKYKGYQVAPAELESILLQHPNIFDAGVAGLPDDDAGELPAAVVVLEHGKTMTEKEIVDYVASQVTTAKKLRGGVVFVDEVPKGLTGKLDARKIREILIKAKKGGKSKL
Method in brief: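 Purified P. pyralis luciferase (10nM final) with 10uM D-luciferin and 10uM ATP (Km levels) in 50mM Tris acetate pH 7.5, 10mM Mg acetate, 0.01% Tween-20, 0.05% BSA; qHTS 6-point titration, ~60 µM downward; luminescence read.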
Potency is read from the fitted curve at half-maximal effect.

Structure (SMILES) | activity change, negative = inhibition | Potency
COc1ccc2c(c1OC)C(=O)OC2Nc1nc(-c2ccccc2)cs1 (configuration not stated) | 0.505% | 
Cc1cc(C)c(OCC(=O)N/N=C/c2ccco2)c(C)c1 | 4.89% | 
O=C(Nc1ccc2c(c1)OCO2)c1cc(-c2cccc(Cl)c2)on1 | 3.04% | 
Cc1cccc(N(C(=O)Cc2cccs2)C(C(=O)NCc2ccco2)c2ccncc2)c1 (configuration not stated) | -0.4% | 
O=C(NCc1ccncc1)C1CCN(C(=O)c2cccc(Cl)c2)CC1 | 2.73% | 
Cc1cc(Br)ccc1SCC(=O)OCC(=O)NCc1ccc2c(c1)OCO2 | 2.23% | 
O=S(=O)(c1ccc2nc(N3CCN(c4cccc(Cl)c4)CC3)ccc2c1)N1CCCCC1 | 0.918% | 
COc1ccc2sc(-c3ccc(N(C)C)cc3)c(C#CCO)c2c1 |  | 8.49 µM (active)
COCCCNC(NC(=O)c1ccc(OC)cc1)C(Cl)(Cl)Cl (configuration not stated) | -0.556% | 
Cc1ccc2nc(CN3CCN(S(=O)(=O)c4ccc(C)c(C)c4)CC3)oc2c1 | -1.02% | 
Cc1cc(/C=C2/C(=N)N3C(=NC2=O)SN=C3S(C)(=O)=O)c(C)n1-c1ccccc1 |  | 0.536 µM (active)
O=C(/C=C/c1ccco1)Nc1ccc(Oc2ccccc2)cc1 |  | 6.01 µM (active)
COc1ccc(NC(=O)N2CCCC2C(=O)NCc2ccccc2Cl)cc1 (configuration not stated) | -4.96% | 
COc1cccc(N=C2SC(C(=O)Nc3cccc(Cl)c3)CC(=O)N2C)c1 (configuration not stated) | -13.3% | 
CCn1c2ccccc2c2cc(NC(=O)COc3ccc(C)cc3C)ccc21 | -11.2% | 
Cc1cccc2c1N(CCOc1ccccc1)C(=O)C2=O | 4.77% | 
Cc1nn2c(=O)cc(COC(=O)c3ccccc3NC(=O)COc3ccccc3C)nc2s1 | -6.91% | 
O=C1N=C(N2CCOCC2)S/C1=C\C=C/c1ccccc1 |  | 10.7 µM (active)
CN1CCc2c(sc3c2c(NCc2ccco2)nc2nnnn23)C1 | 7.24% | 
CC(C)CC(=O)Nc1ccc(Cc2ccncc2)cc1 | -0.47% | 
COc1ccccc1Cc1nc2ccccc2nc1SCC(=O)N1CCCc2ccccc21 | 1.12% | 
COc1ccc(SCc2cc(=O)c3ccc(C)c(C)c3[nH]2)cc1 | -9.1% | 
CC(=O)Nc1ccc(NC(=O)CSc2ncnc3c2cnn3Cc2ccccc2)cc1 | -2.73% | 
Cc1ccc2[nH]c(=O)c(COC(=O)c3ccccn3)cc2c1 | 11.8% | 
COc1ccc(-n2nc(C(=O)NCC(=O)N3CCCCCC3)c3ccccc3c2=O)cc1Cl |  | 3.38 µM (active)
C/C(=N\NC(=O)c1cccnc1)c1ccc(-n2ccnc2)cc1 | -5.01% | 

Structure (SMILES) | activity change, negative = inhibition | Potency
O=C(Nc1ccc(N2CCOCC2)cc1)c1ccc(-c2ccccc2[N+](=O)[O-])o1 |  | 3.38 µM (active)
COC(=O)c1ccc(NC(=O)CCc2c(C)nc3c(c(C)nn3-c3ccc(C)cc3)c2C)cc1 | -4.68% | 
COc1ccc(C(C)(C)C)cc1NC(=O)CCN1C(=O)C2CCCCC2C1=O (configuration not stated) | 4.4% | 
CCc1ccc2c(c1)cc(CN(C(=S)Nc1ccccc1Cl)C1CC1)c1nnnn12 | 3.26% | 
CC1CCc2c(sc3nc4n(c(=O)c23)CCS4)C1 (configuration not stated) |  | 21.3 µM (active)
COc1cc(N=Cc2c(O)c3ccccc3oc2=O)c(OC)cc1Cl | 0.283% | 
COc1ccc(C(=O)CCC(=O)Nc2cccnc2)c(OC)c1 | -7.14% | 
Cc1ccc2c(Cl)c(C(=O)Nc3nn[nH]n3)sc2c1 |  | 16.9 µM (active)
COc1ccccc1-c1nnc(C2CCN(C(=O)c3ccc(Cl)cc3)CC2)o1 | -0.92% | 
C/C(=N\Nc1nc(N2CCOCC2)nc(N2CCOCC2)n1)c1ccc([N+](=O)[O-])cc1 | -3.17% | 
Cc1ccc(Nc2nc3ccccc3nc2-n2nc(C)cc2C)c(Cl)c1 | -1.86% | 
CS(=O)(=O)n1nc(-c2ccco2)nc1N | 1.41% | 
CCc1ccc(NC2Nc3cc(C)nn3S2)cc1 (configuration not stated) |  | 4.78 µM (active)
Cc1ccc(NC(=O)c2ccccn2)cc1S(=O)(=O)N1CCOCC1 | -1.27% | 
CN(Cc1ccccc1)C(=O)c1cc2c(=O)n(C)c3ccccc3c2s1 | -13.9% | 
COc1ccccc1OCCNC(=O)CCNC(=O)c1ccccc1Cl | 0.227% | 
COc1ccc(N(CC(=O)NC(C)(C)C)C(=O)c2ccco2)cc1 | 1.44% | 
Cc1ccc2nc(NC(=O)c3nc(SCc4ccccc4F)ncc3Cl)sc2c1 | 1.12% | 
O=C(CCSCc1cccc(F)c1)NCc1ccccc1 | -13.1% | 
COc1cccc(N2CC(NC(=O)/C=C\c3ccccc3)CC2=O)c1 (configuration not stated) | 1.08% | 
Cc1ccc(CNC(=O)CCNS(=O)(=O)c2ccc3c(c2)oc(=O)n3C)cc1 | -3.82% | 
COc1cc(OC)cc(C(=O)NCCSCc2ccc(Cl)cc2)c1 | 3.1% | 
CCc1ccc(NC(=O)CCCc2nnc3n(CCCOC)c(=O)c4sccc4n23)cc1 | -0.673% | 
COCCN(C(=O)CCC(=O)Nc1ccccn1)C(C(=O)NCCC(C)C)c1ccc(OC)cc1 (configuration not stated) | -1.3% | 
COc1ccc(-n2nnc(-c3nsc(NC(=O)c4ccc(C)c(C)c4)n3)c2C)cc1Cl | 1.79% | 
CCCCCc1ccc(-c2ccc(C(=O)O)cc2)nc1 |  | 0.675 µM (active)
